Compound activity (PubChem)
EBV LMP1 NFkB = reduces LMP1-driven NF-kappaB luciferase signal. LMP1-induced NF-kappaB luciferase reporter cells, luminescence. inhibition, % at 12.5 µM. 350,000 tested, 0.69% active. AID 504558; in the data active = inhibition above about 41%; inconclusive = no clear call, values can overlap the other calls;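 note: 0% = neutral control wells and 100% = reference inhibitor control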
TROY signal inh = TROY signaling inhibition. Q293 LMP1-TROYcd NF-kB luciferase reporter, 4 h. inhibition, % at 10 µM. 360,000 tested, 0.98% active;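 active = compounds whose plate-normalised and pattern-corrected inhibition of the luciferase reporter signal at the single screening dose is 50% or more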
EWS-Fli inh = EWS/Fli transcriptional activity inhibition; A673 NR0B1-luciferase reporter, viability-normalised; inhibition, % at 12.6 µM; 350,000 tested, 0.67% active;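 active = mean inhibition of at least 50% after viability correction, with every replicate also passing that limit; inconclusive = mean reaches 50% but only one of two replicates passes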;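 note: firefly luciferase signal divided by Alamar Blue viability fluorescence both relative to DMSO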
TWEAK-Fn14 inh = inhibitors of TWEAK-Fn14 interaction signaling. TWEAK-stimulated Fn14 reporter cells, luciferase luminescence, 8 h. inhibition, % at 10 µM. 360,000 tested, 2% active. AID 1159606; in the data active = inhibition above about 50%
PAX8 inh HTS = PAX8 transcriptional activity inhibition | RMG-I TPO-luciferase reporter, SteadyGlo, 24 h | inhibition, % at 12.6 µM | 360,000 tested, 1.2% active | AID 652154;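 active = mean replicate inhibition at least 60% with every replicate also reaching 60%; inconclusive = only one of the two criteria is met; inactive = mean below 60% and not all replicates reaching 60%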;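 note: luciferase light reporting Pax8 driven TPO promoter activity; plate controls were median of neutral control wells for no effect and mitoxantrone controls for full effect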
LGR2 antag = blocks bursicon-induced cAMP signaling via Drosophila LGR2. HEK293 LGR2, CRE-luciferase, bursicon-stimulated, 4 h. inhibition, % at 9.99 µM. 380,000 tested, 0.35% active. AID 720647;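 active = drop in luminescence signal, shown as inhibition above about 50% in the replicate tests, limit read from the data, passing the limit was not always enough; inconclusive = probably only some replicates passing the limit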;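 note: agonist challenge used bursicon conditioned medium at about half maximal strength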
* = called active by the depositor; ? = inconclusive; . = no result shown. In the library only some 3.1% were active in any assay of this set; here they are far more common.

SMILES	EBV LMP1 NFkB	TROY signal inh	EWS-Fli inh	TWEAK-Fn14 inh	PAX8 inh HTS	LGR2 antag
COc1cc(OC)cc(C(=O)Nc2ccc3c(c2)OCCO3)c1	-2.7	-41.8	-110.1	-20.9	-114.7	-38.3
CN(C)CC(C)(C)CNS(=O)(=O)c1ccc(OC(F)(F)F)cc1	46.6*	3.5	5.4	0.7	13.6	6.2
COc1cccc(/C=N/Nc2nc(Nc3ccc([N+](=O)[O-])cc3)nc(N3CCCC3)n2)c1O	2.8	-1.7	12.2	44.9	95.1*	28.1
Cc1c(N=Cc2nc3ccccc3n2C)c(=O)n(-c2ccccc2)n1C	-8.5	64.0*	.	62.1*	0.9	-16.5
CCCCNC(=O)C(Sc1ccccc1)c1ccccc1 (stereo unspecified)	2.9	10.5	-9.4	-5.7	144.8*	.
COc1ccc(C(=O)Nc2nc(-c3ccc([N+](=O)[O-])cc3)c(-c3ccccc3)s2)cc1	20.1	6.0	.	56.7*	.	.
C[C@@H]1CN([C@H](C)CO)C(=O)c2cc(C3=CCCCC3)cnc2O[C@H]1CN(C)C(=O)C1CCOCC1	.	.	-6.3	.	6.5	28.5
Cc1cccn2c(=O)c3cc(S(=O)(=O)c4ccc(F)cc4)c(=N)n(Cc4ccco4)c3nc12	-4.7	5.8	15.1	55.9*	-3.9	53.4*
COc1ccc(NC(=O)N2C[C@@H]3N[C@H](C2)[C@@H]3c2ccc(-c3ccc(OC)cc3)cc2)cc1	.	.	1.9	.	92.6*	43.9
COc1ccc(-c2cc3cc4c(cc3cn2)OCO4)cc1	-16.7	17.1	-8.1	53.6*	-74.2	64.7*
COc1ccc(S(=O)(=O)c2ccc(OC)cc2)cc1	-7.7	-10.6	.	0.9	-0.6	.
O=C(NC1CCCCCCC1)c1cc(F)c(F)cc1Cl	-17.1	-42.1	-93.2	-29.6	-116.8	-26.6
C[C@@H]1CN([C@@H](C)CO)C(=O)c2cccc(NS(=O)(=O)c3ccc(F)cc3)c2O[C@H]1CN(C)Cc1ccc(C(=O)Nc2ccccc2N)cc1	.	.	37.4	.	-20.6	18.5
O=C(Nc1cccc(F)c1)C1CCN(C(=O)N2CCOc3ccccc32)CC1	84.2*	13.1	1.9	9.1	-12.5	-5.0
O=C(N/N=C(\c1ccccc1)c1cccnc1)c1ccc(O)cc1	-8.0	-11.3	-0.2	-7.3	-10.9	3.7
Cn1c2ccccc2c(=O)c2cc(C#Cc3cccc(N)c3)ccc21	52.4*	-52.4	.	-116.6	.	.
CCN(CC)CCCNc1nc2ccccc2c2[nH]c3ccc(OC)cc3c12	-31.8	68.5*	?	5.0	99.4*	22.2
C[C@H]1CN([C@@H](C)CO)C(=O)c2cc(C#CC3CCCCC3)cnc2O[C@H]1CN(C)S(C)(=O)=O	.	.	-6.5	.	-21.9	5.2
CCOc1ccc(N(CC(=O)N2CCc3ccccc32)S(=O)(=O)c2c(C)noc2C)cc1	47.0*	-8.1	10.0	0.2	36.7	20.3
Cc1cccc(N/C=C/c2onc(C)c2[N+](=O)[O-])c1	-41.2	-48.8	.	-7.8	.	.
COc1ccc(C(=O)O/N=C(\N)Cc2ccc(Cl)cc2)cc1OC	-9.3	13.3	.	72.1*	.	.
COc1cccc(C(=O)Nc2ccc3c(c2)C(=O)N(C)C[C@@H](OC)[C@@H](C)CN(C)[C@H](C)CO3)c1	.	.	11.6	.	.	-6.2
COc1ccc(NC(=O)N(C)C[C@@H]2OCCCC[C@H](C)Oc3ccc(NS(=O)(=O)c4ccc(C)cc4)cc3C(=O)N([C@H](C)CO)C[C@H]2C)cc1	.	.	10.9	.	16.2	1.5
Cc1ccc(/C=C/C(=O)c2ccccc(=O)c2O)c(C)c1	14.5	72.8*	.	87.4*	3.2	1.6
Cc1c(NC(=O)c2cccc(NC(=O)COc3ccccc3)c2)c(=O)n(-c2ccccc2)n1C	6.7	5.7	-9.9	-0.6	-1.2	5.1
SMILES	EBV LMP1 NFkB	TROY signal inh	EWS-Fli inh	TWEAK-Fn14 inh	PAX8 inh HTS	LGR2 antag
C[N+](C)(C)CCCCCC[N+](C)(C)C	-10.0	6.6	-0.7	-14.8	-2.0	2.5
C[C@H]1CN([C@@H](C)CO)C(=O)c2cc(NS(=O)(=O)c3ccc(Cl)cc3)ccc2O[C@@H]1CN(C)Cc1ccc(C(=O)Nc2ccccc2N)cc1	.	.	33.9	.	.	-2.3
CN1CCN(C(=O)C[C@@H]2CC[C@@H](NC(=O)Cc3ccccn3)[C@H](CO)O2)CC1	.	.	0.4	.	-4.9	5.0
c1ccc(-c2nnc(-c3ccccc3)c(-c3c[nH]c4ccccc34)n2)cc1	-6.1	-50.0	.	16.3	.	.
C[C@H](CO)N1C[C@H](C)[C@H](CN(C)C(=O)NC2CCCCC2)Oc2ccc(NC(=O)Nc3ccc(C(F)(F)F)cc3)cc2CC1=O	.	.	3.1	.	4.8	4.1
CCC(=O)N1CCCCN2[C@H](C1)[C@@H](c1ccc(C#Cc3ccccc3F)cc1)[C@@H]2CO	.	.	8.7	.	8.1	5.1
CNC(=O)NC(=O)C(C)OC(=O)CCCSc1nc2ccccc2s1 (stereo unspecified)	4.3	30.8	4.1	54.9*	-7.6	-13.8
Cc1ccccc1-n1c(SCc2csc(Nc3ccccc3)n2)nnc1-c1cccnc1	-3.3	17.6	.	24.3	28.7	8.8
CN=c1scc(C)n1/N=C/c1ccc2c(c1)OCO2	21.3	-55.3	.	52.6*	.	.
O=C(C[C@@H]1C=C[C@@H](NC(=O)c2ccncc2)[C@H](CO)O1)NCc1ccncn1	.	.	.	.	-26.7	-0.9
CC(=O)Nc1ccc(OCC(O)Cn2c3ccccc3c3ccccc32)c(C)c1 (stereo unspecified)	-4.3	41.8	.	58.1*	.	28.5
O=C(Nc1cccc(Cl)c1)C1C2CCC3C(CCC21)C3(Cl)Cl (stereo unspecified)	11.5	43.6	.	62.4*	-10.0	1.8
O=C(NCCCN1CCOCC1)c1ccc(CS(=O)(=O)c2ccc(Br)cc2)o1	5.6	-13.7	0.8	15.2	-14.4	2.6
COc1ccc(-c2cc(C3CCN(c4ccc(C(C)=O)cc4[N+](=O)[O-])CC3)[nH]n2)cc1	4.0	73.5*	.	71.3*	84.9*	.
O=C(NCc1ccc2c(c1)OCO2)c1ccc(Cl)nc1	0.0	-13.7	3.4	8.1	23.0	-24.3
O=C(NCc1ccc2c(c1)OCO2)c1ccccc1Cl	-7.1	-1.8	-26.4	-0.7	-20.7	-5.8
Cc1cc(C)n(-c2ccc(C(=O)Nc3ccc(C)c(S(=O)(=O)N4CCOCC4)c3)cc2)n1	8.5	64.2*	14.5	64.5*	6.0	?
Nc1cccnc1Oc1ccccc1F	2.3	68.5*	-14.1	8.7	-0.4	.
C[C@@H]1CN([C@@H](C)CO)C(=O)c2cc(C#Cc3cccc(F)c3)cnc2O[C@@H]1CN(C)C(=O)C1CCCCC1	.	.	3.1	.	.	-13.3
O=C(Nc1ccc(N2CCN(c3ncccc3C(F)(F)F)CC2)nc1)c1cccs1	5.2	81.8*	5.9	95.5*	57.3	91.6*
CCCCCn1c(N)c(-c2nc3ccccc3s2)c2c([N+](=O)[O-])nn(CC)c(=O)c21	7.3	9.3	.	83.0*	.	-4.9
